PubChem BioAssay (NCI)
This is part of a sample that, as a whole, favours compounds with a hit. Of some 83,000 tested, about 20% had one in any assay.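 Growth was measured after 48 h exposure to one concentration of compound in 96-well plates. Values under 10 count as active.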 A number with no mark means an inactive call. Calls of active or inactive are those of the source.

Key:
Assay in all cases: NCI-60 one-dose screen, 48 h (100 = growth as untreated, 0 = no growth, -100 = all killed)
Conditions in all cases: 10 µM unless noted
[1] = system: SR leukemia
[2] = system: RPMI-8226 leukemia
[3] = system: OVCAR-8 ovarian
[4] = system: OVCAR-5 ovarian
[5] = system: OVCAR-4 ovarian
[6] = system: SK-OV-3 ovarian
[7] = system: IGROV1 ovarian
[8] = system: HS 578T breast
[9] = system: NCI/ADR-RES ovarian
[10] = system: T-47D breast
[11] = system: MDA-MB-435 melanoma
[12] = system: SW-620 colon
[13] = system: MCF7 breast
[14] = system: HCT-116 colon
[15] = system: HCC-2998 colon
[16] = system: KM12 colon
[17] = system: BT-549 breast
[18] = system: OVCAR-3 ovarian

## COc1cc2c(cc1OCCCCC(=O)Nc1ccc(-c3nc4ccccc4s3)cc1)N=C[C@@H]1CCCN1C2=O
[1]
  growth: -55.4% (active)
[2]
  growth: -58.3% (active)
[3]
  growth: -8.71% (active)
[4]
  growth: 4.91% (active)
[5]
  growth: -11.9% (active)
[6]
  growth: 22.4%
[7]
  growth: -17.1% (active)
[8]
  growth: -37.5% (active)
[9]
  growth: 67.6%
[10]
  growth: 14.7%
[11]
  growth: -70.8% (active)
[12]
  growth: -16.9% (active)
[13]
  growth: 1.14% (active)
[14]
  growth: 5.56% (active)
[15]
  growth: -62% (active)
[16]
  growth: -58.7% (active)

## CC(C)(C)NCC(O)COc1c(Br)c(Br)c(Br)c2c1OC(C)(C)C2 (configuration not stated)
[1]
  growth: -61.6% (active)
[2]
  growth: -72.8% (active)
[3]
  growth: -54.8% (active)
[4]
  growth: -73.2% (active)
[5]
  growth: 15.3%
[6]
  growth: 92.1%
[7]
  growth: -84.2% (active)
[9]
  growth: -15.9% (active)
[10]
  growth: -26.4% (active)
[17]
  growth: 32.7%
[11]
  growth: -68.6% (active)
[12]
  growth: -97.5% (active)
[13]
  growth: -74.2% (active)
[14]
  growth: -26.5% (active)
[15]
  growth: -74.9% (active)
[16]
  growth: -80.7% (active)

## O=C(COc1ccc(Cl)cc1Cl)N1N=C(c2ccc(Cl)cc2Cl)CC1(O)c1cc(F)c(Cl)cc1Cl (configuration not stated)
[1]
  growth: 23.2%
[2]
  growth: 144%
[3]
  growth: 93.2%
[4]
  growth: 105%
[5]
  growth: 116%
[6]
  growth: 110%
[7]
  growth: 69.7%
[8]
  growth: 122%
[9]
  growth: 106%
[10]
  growth: 98.8%
[17]
  growth: 111%
[11]
  growth: 107%
[12]
  growth: 116%
[13]
  growth: 95.6%
[14]
  growth: 95%
[15]
  growth: 124%
[16]
  growth: 117%

## CCC1S/C(=N\N=C(/C)c2cccs2)N(c2ccccc2)C1=O (configuration not stated)
[1]
  growth: 32.6%
[2]
  growth: 110%
[3]
  growth: 97.3%
[4]
  growth: 111%
[5]
  growth: 99.7%
[6]
  growth: 121%
[7]
  growth: -27.2% (active)
[9]
  growth: 99%
[10]
  growth: 90.6%
[17]
  growth: 112%
[11]
  growth: 117%
[12]
  growth: 96.1%
[13]
  growth: 84.5%
[14]
  growth: 90.2%
[15]
  growth: 121%
[16]
  growth: 115%

## C[C@H]1C=C(C[C@@H](O)CC#CC#CCCCCC[C@@H](O)[C@H]2CCC(=O)O2)C(=O)O1
[1]
  growth: 121%
[2]
  growth: 114%
[3]
  growth: 110%
[4]
  growth: 95.6%
[5]
  growth: 105%
[6]
  growth: 95.5%
[7]
  growth: 54.1%
[8]
  growth: 117%
[9]
  growth: 95.5%
[10]
  growth: 92.8%
[17]
  growth: 112%
[11]
  growth: 111%
[12]
  growth: 103%
[13]
  growth: 115%
[14]
  growth: 83.2%
[15]
  growth: 105%
[16]
  growth: 110%

## Cc1cn([C@]2(CF)O[C@H](CO)C2C)c(=O)[nH]c1=O (some centres not stated)
[1]
  growth: 181%
[2]
  growth: 150%
[3]
  growth: 110%
[4]
  growth: 94.5%
[5]
  growth: 113%
[6]
  growth: 122%
[7]
  growth: -29.1% (active)
[8]
  growth: 110%
[9]
  growth: 113%
[10]
  growth: 119%
[17]
  growth: 110%
[11]
  growth: 133%
[12]
  growth: 98.6%
[13]
  growth: 120%
[14]
  growth: 100%
[15]
  growth: 121%
[16]
  growth: 110%

## COc1ccc(C2=NN(C(=O)COc3ccc(Cl)cc3)C(O)(c3cc(F)c(Cl)cc3Cl)C2)cc1 (configuration not stated)
[1]
  growth: 17%
[2]
  growth: 80.9%
[3]
  growth: 91%
[4]
  growth: 96.6%
[5]
  growth: 98.8%
[6]
  growth: 94.6%
[7]
  growth: 60.4%
[9]
  growth: 99%
[10]
  growth: 95.3%
[17]
  growth: 115%
[11]
  growth: 91.7%
[12]
  growth: 100%
[13]
  growth: 96.3%
[14]
  growth: 86.4%
[15]
  growth: 104%
[16]
  growth: 89.1%

## COc1cc([C@@H]2c3cc4c(cc3C(OC3O[C@@H]5COC(C)O[C@H]5[C@H](O)[C@H]3O)C3COC(=O)[C@@H]32)OCO4)cc(OC)c1O (some centres not stated)
[1]
  growth: -3.83% (active)
[2]
  growth: 37.4%
[3]
  growth: 26.9%
[5]
  growth: 88.3%
[6]
  growth: 35%
[7]
  growth: 65.4%
[18]
  growth: 37.1%
[8]
  growth: 59.3%
[9]
  growth: 90.4%
[10]
  growth: 23.9%
[17]
  growth: 31.4%
[11]
  growth: 50%
[12]
  growth: 35.6%
[13]
  growth: 22.4%
[14]
  growth: 41.7%
[15]
  growth: 38.7%
[16]
  growth: 42.1%

## O=C(O)c1cc2ccccc2cc1Nc1ccccc1
[1]
  growth: 97.8%
[2]
  growth: 78.4%
[3]
  growth: 100%
[4]
  growth: 90.8%
[5]
  growth: 97.5%
[6]
  growth: 106%
[18]
  growth: 108%
[8]
  growth: 121%
[9]
  growth: 93%
[10]
  growth: 89.3%
[17]
  growth: 113%
[11]
  growth: 103%
[12]
  growth: 105%
[13]
  growth: 76.2%
[14]
  growth: 89.7%
[15]
  growth: 99.1%
[16]
  growth: 109%

## CCCCN(CCCC)c1ccc(C(=N)c2ccc(N(C)C)cc2)cc1
[1]
  growth: -44.4% (active)
[2]
  growth: -43.3% (active)
[3]
  growth: -15.4% (active)
[4]
  growth: -2.12% (active)
[5]
  growth: 7.13% (active)
[6]
  growth: -7.53% (active)
[18]
  growth: -74.3% (active)
[8]
  growth: -68.9% (active)
[9]
  growth: -47.4% (active)
[10]
  growth: -23.3% (active)
[17]
  growth: -72.4% (active)
[11]
  growth: -74.1% (active)
[12]
  growth: -85.2% (active)
[13]
  growth: -52.9% (active)
[14]
  growth: -100% (active)
[15]
  growth: -47.5% (active)
[16]
  growth: -50.5% (active)

## C[C@@H]1CC2C3C[C@H](F)C4=CC(=O)C=C[C@]4(C)[C@@]3(F)[C@@H](O)C[C@]2(C)[C@@]1(O)C(=O)CO (some centres not stated)
[1]
  growth: 99%
[2]
  growth: 64.8%
[3]
  growth: 82.1%
[5]
  growth: 113%
[6]
  growth: 65.6%
[7]
  growth: 99.8%
[18]
  growth: 113%
[8]
  growth: 112%
[9]
  growth: 83.1%
[10]
  growth: 100%
[17]
  growth: 81.2%
[11]
  growth: 93.3%
[12]
  growth: 105%
[13]
  growth: 93.9%
[14]
  growth: 101%
[15]
  growth: 98.8%
[16]
  growth: 97.4%

## Cn1c2ccccc2c2ssc(=S)c21
[1]
  growth: 103%
[2]
  growth: 124%
[3]
  growth: 102%
[4]
  growth: 99.7%
[5]
  growth: 89.5%
[6]
  growth: 119%
[7]
  growth: -26.5% (active)
[8]
  growth: 70.3%
[9]
  growth: 86.8%
[10]
  growth: 87.3%
[17]
  growth: 110%
[11]
  growth: 91.7%
[12]
  growth: 105%
[13]
  growth: 92.9%
[14]
  growth: 101%
[15]
  growth: 101%
[16]
  growth: 99.7%

## COC(=O)c1oc2c(C(C)=O)c(OCCCN(C)C)ccc2c1C
[1]
  growth: 95%
[2]
  growth: 97.2%
[3]
  growth: 111%
[4]
  growth: 101%
[5]
  growth: 96.4%
[6]
  growth: 121%
[7]
  growth: 30.1%
[8]
  growth: 97.3%
[9]
  growth: 87.4%
[10]
  growth: 103%
[17]
  growth: 215%
[11]
  growth: 107%
[12]
  growth: 106%
[13]
  growth: 148%
[14]
  growth: 53.9%
[15]
  growth: 116%
[16]
  growth: 100%

## O=C(N/N=C1\SCC(=O)N1c1ccccc1)c1cc(-c2cc3ccccc3o2)nn1-c1ccccc1
[1]
  growth: 107%
[2]
  growth: 66.4%
[3]
  growth: 107%
[4]
  growth: 112%
[5]
  growth: 110%
[6]
  growth: 116%
[7]
  growth: 98.9%
[8]
  growth: 109%
[9]
  growth: 108%
[10]
  growth: 101%
[17]
  growth: 101%
[11]
  growth: 102%
[12]
  growth: 104%
[13]
  growth: 99.9%
[14]
  growth: 96.5%
[15]
  growth: 176%
[16]
  growth: 119%

## S=c1ssnc1-c1ccccn1
[1]
  growth: -25.5% (active)
[2]
  growth: 10.2%
[3]
  growth: 54.9%
[4]
  growth: 70.1%
[5]
  growth: 56.1%
[6]
  growth: 67.8%
[7]
  growth: 15.2%
[8]
  growth: -7.73% (active)
[9]
  growth: 48.4%
[10]
  growth: 27.1%
[17]
  growth: 49.5%
[11]
  growth: 36%
[12]
  growth: 5.79% (active)
[13]
  growth: 27.4%
[14]
  growth: 6.31% (active)
[15]
  growth: 50.8%
[16]
  growth: 32.8%

## CN(C)c1ccc(/C=N/n2c(-c3cc(F)c(Cl)cc3Cl)nn(CN3CCOCC3)c2=S)cc1
[1]
  growth: 83.6%
[2]
  growth: 97.2%
[3]
  growth: 104%
[4]
  growth: 92.8%
[5]
  growth: 106%
[6]
  growth: 101%
[7]
  growth: 104%
[8]
  growth: 110%
[9]
  growth: 97.3%
[10]
  growth: 94.1%
[17]
  growth: 91.3%
[11]
  growth: 80.7%
[12]
  growth: 109%
[13]
  growth: 118%
[14]
  growth: 92.6%
[15]
  growth: 111%
[16]
  growth: 102%

## O=C1CCC(=O)N1C1CCCCC1
[1]
  growth: 96.4%
[2]
  growth: 109%
[3]
  growth: 112%
[5]
  growth: 104%
[6]
  growth: 103%
[7]
  growth: 91.9%
[18]
  growth: 102%
[8]
  growth: 97.5%
[9]
  growth: 102%
[10]
  growth: 85.8%
[17]
  growth: 102%
[11]
  growth: 99.5%
[12]
  growth: 105%
[13]
  growth: 96.2%
[14]
  growth: 99%
[15]
  growth: 103%
[16]
  growth: 101%

## NS(=O)(=O)c1ccc(-n2nc(-c3ccc(Cl)cc3)ccc2=O)cc1
[1]
  growth: 64.4%
[2]
  growth: 99%
[3]
  growth: 102%
[4]
  growth: 99.9%
[5]
  growth: 100%
[6]
  growth: 93.8%
[18]
  growth: 106%
[8]
  growth: 88.2%
[9]
  growth: 68.4%
[10]
  growth: 95.2%
[17]
  growth: 92.9%
[11]
  growth: 43.5%
[12]
  growth: 93.1%
[13]
  growth: 86.2%
[14]
  growth: 99.6%
[15]
  growth: 102%
[16]
  growth: 69.7%
